# Values without a mark were called inactive. Inconclusive results are not listed. Where a call stands in place of a potency, no number is given. Active and inactive are the calls of the source. Unless noted, the call rests on the fitted dose curve.
# Key:
# [1] = molecular target: KiSS-1 receptor (Homo sapiens) (UniProt Q969F8); assay: Human kisspeptin (KISS1R) small molecule agonists, calcium flux assay in KISS1R-HEK293 cells (AID 1920064; active means well fitted activation curve with a large enough effect in the repeat runs)
# Summary of the method: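 Calcium flux read-out: kinetic fluorescence at Ex/Em=480/540, 1 s intervals over 3 min, after pin-tool compound addition to dye-loaded KISS1R-HEK293 cells. Fifteen concentrations, triplicates.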
# [2] = p53 small molecule agonists, cell-based qHTS assay with human liver microsomes (AID 1963577);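 further: p53 response element beta-lactamase reporter cells with liver microsomes plus NADPH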
# Summary of the method: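 Metabolically competent format: test substances, human liver microsomes and NADPH (both 0.5 mg/mL final) incubated with p53RE-bla cells 16 h at 37 C. Beta-lactamase reporter signal then quantified by fluorescence.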
# [3] = p53 small molecule agonists, cell-based qHTS assay with rat liver microsomes (AID 1963578)
# Summary of the method: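 Each plate received p53RE-bla cells, then compound, then rat liver microsomes and NADPH (both 0.5 mg/mL final). Plates were held 16 h at 37 C, and beta-lactamase activity was detected with LiveBLAzer over 2 h.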
# [4] = p53 small molecule agonists, cell-based qHTS assay with human liver microsomes: qHTS cell viability counter screen (AID 1963579); further: nearly all actives have a fitted effect of over 45% in size; further: potency means the concentration at half of the fitted maximal effect
# Summary of the method: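 Tox21 library compounds, delivered from DMSO stocks, were tested on p53RE-bla cells together with 0.5 mg/mL human liver microsomes and 0.5 mg/mL NADPH (final) over 16 h at 37 C; CellTiter-Glo luminescence served as the cytotoxicity measure.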
# [5] = p53 small molecule agonists, cell-based qHTS assay with rat liver microsomes: qHTS cell viability counter screen (AID 1963580); further: nearly all actives have a fitted effect of over 45% in size; further: potency means the concentration at half of the fitted maximal effect
# Summary of the method: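 Rat liver microsome (0.5 mg/mL final) and NADPH (0.5 mg/mL final) co-incubation with compounds for 16 h at 37 C on HCT-116 p53RE-bla cells; cytotoxicity taken from intracellular ATP luminescence.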
# [6] = p53 small molecule agonists, cell-based qHTS assay: qHTS cell viability counter screen (AID 1963581); further: nearly all actives have a fitted effect of over 45% in size; further: potency means the concentration at half of the fitted maximal effect
# Summary of the method: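 Cytotoxicity read-out: ATP-based luminescence (CellTiter-Glo, 30 min RT) measured in the same wells as the p53 reporter assay, HCT-116 p53RE-bla cells, 16 h compound exposure at 37 C.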
# [7] = molecular target: 5-hydroxytryptamine receptor 2A (Homo sapiens) (UniProt P28223); assay: 5-hydroxytryptamine receptor 2A (HTR2A) small molecule antagonists, cell-based qHTS assay (AID 1963586); further: nearly all actives have a fitted effect of over 45% in size
# Summary of the method: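 CHO cells stably expressing human HTR2A were plated for 18 h at 37 C, then loaded with calcium dye for 1 h. Compounds were preincubated 5 min at room temperature before DOI (4 nM solution) was added. Kinetic fluorescence was read for 3 min.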
# [8] = molecular target: Muscarinic acetylcholine receptor M1 (Homo sapiens) (UniProt P11229); assay: Cholinergic receptor muscarinic 1 (CHRM1) small molecule antagonists, cell-based qHTS assay (AID 1963588); further: nearly all actives have a fitted effect of over 40% in size
# Summary of the method: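 Compounds were tested at 15 concentrations in three independent runs. Dye-loaded CHRM1-CHO cells were exposed 5 min at room temperature before stimulation by acetylcholine added at 50nM. Intracellular calcium was read kinetically on FDSS for 3 min.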
# [9] = cAMP Responsive Elements (CRE) small molecule agonists, cell-based qHTS assay (AID 1963590)
# Summary of the method: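 Beta-lactamase reporter readout: LiveBLAzer B/G FRET substrate, 2 h at room temperature, added after 3 h compound treatment of CRE-bla HEK 293T cells at 37 C/5% CO2.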
# [10] = cAMP Responsive Elements (CRE) small molecule antagonists, cell-based qHTS assay (AID 1963591; active means well fitted inhibition curve with a large enough effect in the signal ratio in the repeat runs, not every such curve was filed as active; the % refers to the signal ratio; further: potency means the concentration at half of the fitted maximal effect)
# Summary of the method: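 HEK293T CRE-bla; 18 h preincubation; compound pin-transfer; NKH477 0.25 uM final, 3 h, 37 C; LiveBLAzer FRET substrate 2 h RT.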
# [11] = molecular target: Beta-2 adrenergic receptor (Homo sapiens) (UniProt P07550); assay: Adrenergic beta2 receptor (ADRB2) small molecule antagonists, cell-based qHTS assay (AID 1963592); further: nearly all actives have a fitted effect of over 50% in size; further: potency means the concentration at half of the fitted maximal effect; on activity change, negative = inhibition: series mostly up to about 92 µM
# Summary of the method: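 Assay format: CHO-ADRB2 cells, 18-20hr seeding at 37C/5% CO2, then compound plus 1nM isoproterenol agonist mix for 0.5hr RT. Homogeneous time-resolved fluorescence cAMP detection after 1hr, expressed as 665/615 nm ratio.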
# [12] = molecular target: D(2) dopamine receptor (Homo sapiens) (UniProt P14416); assay: Dopamine D2 receptor (DRD2) small molecule antagonists, cell-based qHTS assay (AID 1963595; active means well fitted inhibition curve with a large enough effect in the signal ratio in the repeat runs, with a control signal flat; the % refers to the signal ratio; further: potency means the concentration at half of the fitted maximal effect)
# Summary of the method: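 HEK293 cells stably expressing DRD2 were preincubated with 0.1 mM Ro20-1724, then with compound for 10 min at room temperature. Cells were stimulated with 200 nM NKH477 plus 12 nM quinpirole for 30 min, and cAMP was read by HTRF.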
# [13] = G protein-coupled receptor (GPCR) small molecule agonists, calcium flux assay: HEK293 wild type cell line counter screen (AID 1920065)
# Summary of the method: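 Agonist mode; 18 h seeding at 37 C, 1 h dye load at 37 C; compounds pinned from DMSO, ATP as positive control; kinetic fluorescence 480/540 nm, 3 min, 1 s reads; 15 concentrations, triplicate.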
# [14] = molecular target: Muscarinic acetylcholine receptor M1 (Homo sapiens) (UniProt P11229); assay: Cholinergic receptor muscarinic 1 (CHRM1) small molecule agonists, cell-based qHTS assay (AID 1963589); further: nearly all actives have a fitted effect of over 35% in size
# Summary of the method: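 Calcium flux read-out: kinetic fluorescence at 1 sec intervals after pin-tool compound addition to dye-loaded CHRM1-CHO cells (human M1). Agonist mode; 15 concentrations tested in triplicate independent runs.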
# [15] = molecular target: Beta-2 adrenergic receptor (Homo sapiens) (UniProt P07550); assay: Adrenergic beta2 receptor (ADRB2) small molecule agonists, cell-based qHTS assay (AID 1963593);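 further: CHO cells stably overexpressing human ADRB2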
# Summary of the method: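 CHO cells stably over-expressing ADRB2 were plated overnight at 37C, then dosed with compounds plus a stimulation mix containing 100uM IBMX and 25uM Ro-20-1724 for 0.5hr at room temperature. cAMP was measured by HTRF competition, 1hr.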
# [16] = molecular target: D(2) dopamine receptor (Homo sapiens) (UniProt P14416); assay: Dopamine D2 receptor (DRD2) small molecule agonists, cell-based qHTS assay (AID 1963594); further: nearly all actives have a fitted effect of over 35% in size
# Summary of the method: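 cAMP accumulation in DRD2-HEK293 cells measured by HTRF after 1 h detection; compounds added 10 min before NKH477 (200nM […]) forskolin-analogue stimulation, 30 min at room temperature, with Ro20-1724 present at 0.1 mM final.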
# [17] = molecular target: 5-hydroxytryptamine receptor 2A (Homo sapiens) (UniProt P28223); assay: 5-hydroxytryptamine receptor 2A (HTR2A) small molecule agonists, cell-based qHTS assay (AID 1963587); further: nearly all actives have a fitted effect of over 30% in size; further: potency means the concentration at half of the fitted maximal effect
# Summary of the method: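 Kinetic calcium-flux fluorescence (2 min, 1 sec intervals) after compound addition in agonist mode. HTR2A-CHO cells were cultured 18 h, then dye-loaded 1 h at 37 C.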
# [18] = p53 small molecule agonists, cell-based qHTS assay (AID 1963582; active means well fitted activation curve with a large enough effect in the signal ratio in the repeat runs, not every such curve was filed as active; the % refers to the signal ratio)
# Summary of the method: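 Fluorescence intensity read-out of a beta-lactamase reporter under a p53 response element. Cells were exposed to DMSO-dissolved compounds for 16 h at 37 C, then developed with FRET substrate for 2 h at RT.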
# Sequence of 5-hydroxytryptamine receptor 2A (Homo sapiens) (P28223 whole entry, looked up): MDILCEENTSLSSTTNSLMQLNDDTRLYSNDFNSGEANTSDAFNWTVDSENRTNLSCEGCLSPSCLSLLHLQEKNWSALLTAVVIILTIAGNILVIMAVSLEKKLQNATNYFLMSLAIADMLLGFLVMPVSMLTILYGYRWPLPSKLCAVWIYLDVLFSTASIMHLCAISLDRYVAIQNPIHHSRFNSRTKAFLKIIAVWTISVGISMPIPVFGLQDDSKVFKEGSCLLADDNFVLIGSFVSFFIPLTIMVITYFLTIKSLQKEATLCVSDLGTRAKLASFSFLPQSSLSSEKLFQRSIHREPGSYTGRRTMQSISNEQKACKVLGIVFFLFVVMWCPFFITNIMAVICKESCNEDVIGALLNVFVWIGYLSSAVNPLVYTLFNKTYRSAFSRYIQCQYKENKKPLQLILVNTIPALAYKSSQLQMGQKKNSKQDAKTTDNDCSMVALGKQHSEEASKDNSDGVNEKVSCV
# Sequence of Muscarinic acetylcholine receptor M1 (Homo sapiens) (P11229 whole entry, looked up): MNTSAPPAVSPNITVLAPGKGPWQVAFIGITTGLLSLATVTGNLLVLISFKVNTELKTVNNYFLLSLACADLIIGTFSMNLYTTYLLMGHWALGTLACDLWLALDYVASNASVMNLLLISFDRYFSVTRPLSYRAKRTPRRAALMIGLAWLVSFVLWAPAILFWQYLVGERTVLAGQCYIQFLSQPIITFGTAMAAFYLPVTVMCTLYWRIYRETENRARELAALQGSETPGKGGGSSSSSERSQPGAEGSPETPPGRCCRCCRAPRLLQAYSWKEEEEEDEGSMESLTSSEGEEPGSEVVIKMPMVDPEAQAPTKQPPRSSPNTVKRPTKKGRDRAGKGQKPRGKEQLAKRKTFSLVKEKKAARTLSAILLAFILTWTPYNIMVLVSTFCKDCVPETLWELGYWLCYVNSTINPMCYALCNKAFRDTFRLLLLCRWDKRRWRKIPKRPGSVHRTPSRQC
# Sequence of KiSS-1 receptor (Homo sapiens) (Q969F8 whole entry, looked up): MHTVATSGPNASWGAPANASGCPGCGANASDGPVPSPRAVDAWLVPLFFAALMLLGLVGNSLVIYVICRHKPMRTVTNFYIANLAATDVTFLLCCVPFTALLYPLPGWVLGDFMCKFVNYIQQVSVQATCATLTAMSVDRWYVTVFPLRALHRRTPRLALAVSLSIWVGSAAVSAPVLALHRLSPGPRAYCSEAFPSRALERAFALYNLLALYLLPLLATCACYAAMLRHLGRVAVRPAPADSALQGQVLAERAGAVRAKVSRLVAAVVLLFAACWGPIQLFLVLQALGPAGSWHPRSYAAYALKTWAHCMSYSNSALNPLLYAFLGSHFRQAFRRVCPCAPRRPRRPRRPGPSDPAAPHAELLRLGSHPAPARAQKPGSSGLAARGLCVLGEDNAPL
# Sequence of D(2) dopamine receptor (Homo sapiens) (P14416 whole entry, looked up): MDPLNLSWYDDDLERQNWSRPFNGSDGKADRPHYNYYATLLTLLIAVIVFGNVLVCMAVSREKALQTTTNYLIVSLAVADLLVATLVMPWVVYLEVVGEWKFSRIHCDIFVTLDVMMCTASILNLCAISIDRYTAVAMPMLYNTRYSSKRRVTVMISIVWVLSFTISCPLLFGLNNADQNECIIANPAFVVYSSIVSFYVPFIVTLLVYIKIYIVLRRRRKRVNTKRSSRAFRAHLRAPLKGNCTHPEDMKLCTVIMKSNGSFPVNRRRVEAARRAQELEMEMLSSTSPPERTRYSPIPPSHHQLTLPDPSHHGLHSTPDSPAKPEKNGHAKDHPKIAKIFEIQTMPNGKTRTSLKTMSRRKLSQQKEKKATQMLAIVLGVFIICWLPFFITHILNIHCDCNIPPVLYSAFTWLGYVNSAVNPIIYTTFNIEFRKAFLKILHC
# Sequence of Beta-2 adrenergic receptor (Homo sapiens) (P07550 whole entry, looked up): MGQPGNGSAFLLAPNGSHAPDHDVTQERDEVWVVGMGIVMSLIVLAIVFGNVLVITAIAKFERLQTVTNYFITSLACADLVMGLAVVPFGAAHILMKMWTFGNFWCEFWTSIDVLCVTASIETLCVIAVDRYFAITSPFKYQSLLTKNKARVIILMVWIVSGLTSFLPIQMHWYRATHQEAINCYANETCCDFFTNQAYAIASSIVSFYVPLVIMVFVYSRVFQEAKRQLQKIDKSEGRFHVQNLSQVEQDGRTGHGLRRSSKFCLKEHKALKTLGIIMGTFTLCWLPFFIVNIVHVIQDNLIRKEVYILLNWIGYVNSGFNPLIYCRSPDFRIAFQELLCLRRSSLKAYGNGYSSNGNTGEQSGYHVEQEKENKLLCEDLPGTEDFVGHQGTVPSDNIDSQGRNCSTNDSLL
compound,measurement,setting,value
c1coc(Cn2cccc2)c1,Potency,[1],inactive
same,Potency,[2],inactive
same,Potency,[3],inactive
same,Potency,[4],inactive
same,Potency,[5],inactive
same,Potency,[6],inactive
same,Potency,[7],inactive
same,Potency,[8],inactive
same,Potency,[9],inactive
same,Potency,[10],inactive
same,Potency,[11],30.6 µM (active)
same,Potency,[12],inactive
CCOc1nc2cccc(C(=O)OC(C)OC(=O)OC3CCCCC3)c2n1Cc1ccc(-c2ccccc2-c2nn[nH]n2)cc1 (stereo not given),Potency,[13],inactive
same,Potency,[2],inactive
same,Potency,[3],inactive
same,Potency,[4],12.9 µM (active)
same,Potency,[6],14.5 µM (active)
same,Potency,[7],inactive
same,Potency,[14],inactive
same,Potency,[11],inactive
same,Potency,[15],inactive
same,Potency,[16],inactive
same,Potency,[12],inactive
CCC(Cl)CC(Cl)C(Cl)C(Cl)C(Cl)C(C)Cl (stereo not given),activation,[1],-1.96% [at 15.8 µM]
same,activation,[13],0.622% [at 11.8 µM]
same,"activity change, negative = cytotoxicity",[4],-1.84% [at 13.5 µM]
same,"activity change, negative = cytotoxicity",[5],-14% [at 13.5 µM]
same,"activity change, negative = cytotoxicity",[6],-23.5% [at 13.5 µM]
same,"activity, negative = inhibition",[7],-18.7% [at 12.7 µM]
same,activation,[17],-1.32% [at 15.9 µM]
same,"activity, negative = inhibition",[8],-3.76% [at 12.6 µM]
same,"activity change, negative = inhibition",[10],6.46% [at 18.9 µM]
same,"activity change, negative = inhibition",[11],-8.4% [at 19 µM]
same,activation,[16],-1.17% [at 19 µM]
same,"activity change, negative = inhibition",[12],-0.674% [at 18.9 µM]
CCCNCC(O)COc1ccccc1C(=O)CCc1ccccc1 (stereo not given),Potency,[1],inactive
same,Potency,[13],inactive
same,Potency,[18],inactive
same,Potency,[9],inactive
same,Potency,[10],inactive
same,Potency,[11],0.841 µM (active)
same,Potency,[16],inactive
same,Potency,[12],inactive
C1CCOC1,Potency,[13],inactive
same,Potency,[2],inactive
same,Potency,[3],inactive
same,Potency,[4],inactive
same,Potency,[5],inactive
same,Potency,[6],inactive
same,Potency,[18],inactive
same,Potency,[7],inactive
same,Potency,[17],inactive
same,Potency,[8],inactive
same,Potency,[14],inactive
same,Potency,[10],inactive
same,Potency,[16],inactive
same,Potency,[12],inactive
NCc1cccc(C2CCN(C(=O)c3ccc(C#Cc4ccccc4F)o3)CC2)c1,Potency,[1],inactive
same,Potency,[13],inactive
same,Potency,[3],inactive
same,Potency,[4],inactive
same,Potency,[17],21.9 µM (active)
same,Potency,[14],inactive
same,Potency,[12],54.5 µM (active)
Clc1cc(Cl)c2c(c1)N=C1CCCCCN1C2,Potency,[1],inactive
same,Potency,[13],inactive
same,Potency,[2],inactive
same,Potency,[3],inactive
same,Potency,[4],inactive
same,Potency,[5],inactive
same,Potency,[18],inactive
same,Potency,[7],inactive
same,Potency,[17],inactive
same,Potency,[14],inactive
same,Potency,[11],inactive
same,Potency,[15],inactive
same,Potency,[16],inactive
Oc1ccc(C2(c3ccc(O)cc3)CC3CC2C2CCCC32)cc1 (stereo not given),Potency,[1],inactive
same,Potency,[13],inactive
same,Potency,[2],inactive
same,Potency,[3],inactive
same,Potency,[4],17.5 µM (active)
same,Potency,[6],34.9 µM (active)
same,Potency,[8],inactive
same,Potency,[14],inactive
same,Potency,[10],65.9 µM (active)
same,Potency,[11],inactive
same,Potency,[15],inactive
same,Potency,[16],inactive
O=C1c2ccccc2C(=O)c2c(Cl)cccc21,Potency,[1],inactive
same,Potency,[13],inactive
same,Potency,[2],inactive
same,Potency,[3],inactive
same,Potency,[5],0.965 µM (active)
same,Potency,[6],inactive
same,Potency,[18],inactive
same,Potency,[7],inactive
same,Potency,[17],inactive
same,Potency,[14],inactive
same,Potency,[11],inactive
same,Potency,[15],inactive
same,Potency,[16],inactive
same,Potency,[12],inactive
CC(C)(C)C1CCC(CC2=C(O)c3ccccc3C(=O)C2=O)CC1 (stereo not given),Potency,[1],inactive
same,Potency,[13],inactive
same,Potency,[2],inactive
same,Potency,[3],inactive
same,Potency,[4],inactive
same,Potency,[7],inactive
same,Potency,[17],inactive
same,Potency,[8],inactive
same,Potency,[14],inactive
same,Potency,[10],inactive
same,Potency,[11],inactive
same,Potency,[12],inactive

# Reference: PubChem BioAssay (Tox21)
